# FBPA Giardia inh – Giardia lamblia aldolase inhibition. purified Giardia FBPA. Potency, µM (top dose mostly 59.6 µM), for inactives: top-dose activity, negative = inhibition, hits mostly inhibitors. 0.71% of 290,000 active. AID 2451; also: potency is read from the fitted curve at half-maximal effect; nearly all actives have a fitted effect of over 55% in size
# Target sequence (A8B2U2 whole entry, looked up): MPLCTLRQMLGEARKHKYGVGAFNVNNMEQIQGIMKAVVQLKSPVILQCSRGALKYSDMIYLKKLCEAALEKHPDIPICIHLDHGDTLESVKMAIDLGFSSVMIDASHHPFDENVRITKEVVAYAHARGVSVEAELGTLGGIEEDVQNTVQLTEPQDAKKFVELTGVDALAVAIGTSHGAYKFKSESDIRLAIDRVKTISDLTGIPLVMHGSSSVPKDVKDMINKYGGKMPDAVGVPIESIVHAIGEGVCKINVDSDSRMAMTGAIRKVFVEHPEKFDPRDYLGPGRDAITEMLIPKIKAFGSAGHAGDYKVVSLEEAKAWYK
#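 Giardia FBPA (40 nM reagent) was preincubated 10 min at RT with compound (up to 57.5 uM final), then substrate plus GAPDH/TPI/NAD/arsenate coupling system with diaphorase/resazurin was added; resorufin fluorescence (525/598 nm) was read after 20 min.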
# HCV inh – blocks hepatitis C virus. 3.4% of 340,000 active. Huh7.5.1 HCVcc-Cre infection, luciferase reporter, 44 h. Potency, µM (titrated, usually from 41.8 µM), for inactives: at the top dose activity change, negative = inhibition, most hits filed as inhibitors. AID 651820; also: potency is read from the fitted curve at half-maximal effect
#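 Infectious HCVcc-Cre (~0.5 moi) was added to cells just after compound, with cells seeded 4 h earlier at 1,000 per well. Luciferase activity after 44 h culture reported infection; substrate was incubated 15 min at room temperature before reading.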
# HCMV inh – blocks human cytomegalovirus replication. HFF cells, HCMV-luciferase reporter, 72 h; hits give low values. activity change, negative = inhibition, % at 57.5 µM. 4.5% of 410,000 active. AID 1259415; in the data active = activity change below about -60%; inconclusive = no clear call, values can overlap the other calls; inactive = above about -39%
#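 HFF cells seeded 16 h at 37C, treated with compounds, infected with luciferase-reporter HCMV at MOI 1 PFU/cell; luciferase read at 72 h post infection, normalized to buffer-only and Salinomycin controls.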
# Lassa entry inh – inhibitors of Lassa virus binding or cell entry; Lassa virus pseudotype entry inhibition, cell reporter; Potency, µM (titrated, usually from 37.9 µM), inactives show at the highest dose activity change, negative = inhibition, actives largely listed as inhibitors; 1.2% of 300,000 active; AID 540256; calls by dose curve; tested in HEK293 cells; also: potency is read from the fitted curve at half-maximal effect; nearly all actives have a fitted effect of over 50% in size
# MARV entry inh – inhibitors of Marburg virus binding or cell entry | Marburg virus pseudotyped entry inhibition, cell reporter | Potency, µM (doses to about 37.8 µM), for inactives: at the top dose activity change, negative = inhibition, actives largely listed as inhibitors | 1.8% of 300,000 active; calls by dose curve; tested in HEK293 cells; also: potency is read from the fitted curve at half-maximal effect
# FMDV inh – blocks foot and mouth disease virus; FMDV antiviral cell-based qHTS; Potency, µM (doses to about 57.9 µM), for the others: top-dose activity change, negative = inhibition, actives largely listed as inhibitors; 1.2% of 410,000 active; AID 1159524; calls by dose curve; tested in HEK293T cells; also: read-out not given here; potency is read from the fitted curve at half-maximal effect; nearly all actives have a fitted effect of over 45% in size
# * hit, by the source's call; ? = inconclusive; / = no result shown; + = active, no number; ! = not active in a repeat; [ ] = remark or other dose. Most compounds without a hit are left out; they make up all but 8.3% or so of the library. Unless noted, calls follow the shape of the dose curve; as a rule, active = well fitted curve in the direction sought with a large enough effect; inconclusive = small, poorly fitted or top-dose-only effect, or another doubt; inactive = no such curve, though single readings can be large; an effect the other way counts as inactive or inconclusive. % is scaled to controls: 0 for no effect and ±100 for the full control effect.
SMILES,FBPA Giardia inh,HCV inh,HCMV inh,Lassa entry inh,MARV entry inh,FMDV inh
O=C(CSc1nnc(NC(=O)C2CC2)s1)Nc1ccccc1Cl,/,24%,-63*,/,?,21%
Fc1ccc(CNC2CCN(Cc3ccccc3)CC2)cc1,?,?,46,/,/,-5%
CCn1c(SCc2cccc(F)c2)nc2c(c1=O)SCC2,10%,12%,-60*,15%,-23%[46.1 µM],?
COc1ccc(C2C=C(c3ccc(Cl)cc3)Nc3nc(-c4ccc(Cl)cc4)nn32)cc1 (stereo not drawn),/,/,-101*,?,?,?
COc1ccccc1/C=C1/SC(=S)N(CCC(=O)Nc2cccnc2)C1=O,/,?,-19,/,/,?
Cc1ccc(CNC(=O)c2ccccc2NC(=O)c2nsc3ccccc23)cc1,/,/,-88*,?,/,-3%
CC(C)c1ccc(N2C(=O)CSC23C(=O)N2CCCc4cccc3c42)cc1 (stereo not drawn),3%,-6%,-111*,-1%,8%,0%
CCc1ccccc1NC(=O)CSc1nc2c(c(=O)[nH]1)CN(Cc1ccccc1OC)CC2,/,/,7,11%[46.1 µM],17%[46.1 µM],-6%
COC(=O)c1cc(OC)c(OC)cc1NC(=O)c1ccco1,2%,6.3µM*,-10,-5%,-25%,?
CCOC(=O)N1CCN(C(=O)c2ccc3c(c2)N(Cc2cccc(Cl)c2)C(=O)c2ccccc2S3=O)CC1 (stereo not drawn),8%,18µM*,?,?,/,?
COCc1c(C(=O)N2CCN(C3CCCC3)CC2)cnn1-c1nccc(-c2cccs2)n1,/,/,/,/,/,2%
COC(=O)c1cc(NC(=O)CN(c2ccccc2OC)S(=O)(=O)c2ccccc2)ccc1Cl,-2%,?,-28,?,?,?
COc1ccc(C(=O)Cn2nc(CNc3ccc(Br)cc3)[n+]3c2CCCCC3)cc1,7%,-2%,-60*,-27%,?,-16%
O=C(NCc1ccccn1)c1ccc(Cl)c(S(=O)(=O)N2CCCCCC2)c1,/,11µM*,22,-12%,?,0%
COc1ccc(NC(=O)C2CCCN(c3c4c(nc5ncnn35)CCC4)C2)cc1OC (stereo not drawn),-1%,-22%,9,-26%,-17%,-29%
Cc1ccc(OCc2nnc(SCC(=O)Nc3cccc4ccccc34)n2-c2ccccc2)cc1,1%,?,26,?,13µM*,-24%
O=C1c2[nH]nc(-c3ccccc3O)c2C(c2ccc(F)cc2)N1Cc1ccco1 (stereo not drawn),-12%,-1%,-35,8.2µM*,?,?
Nc1nc(COC(=O)CCC(=O)c2ccccc2)nc(Nc2ccccc2)n1,/,-10%,5,20%,6%[46.1 µM],-6%
CC1=NOC(=O)/C1=C/c1ccc(-c2ccc(Cl)cc2)o1,-13%,/,/,/,0%,/
CCc1ccc(NC(=O)CC2C(=O)N(c3cccc(OC)c3)C(=O)N2Cc2ccco2)cc1 (stereo not drawn),/,/,?,?,/,-8%
Cc1ccc(CNC(=O)c2ccc(COc3ccccc3)cc2)cc1,2%,4%,-63*,?,-4%,15%
CC[C@@]1([C@@H]2O[C@@H]([C@H]3O[C@@](O)(CO)[C@H](C)C[C@@H]3C)C[C@@H]2C)CC[C@@H]([C@]2(C)CCC3(C[C@H](O)[C@@H](C)[C@@H]([C@@H](C)[C@@H](OC)[C@H](C)C(=O)O)O3)O2)O1 (stereo partly drawn),6%,/,/,/,/,/
Cc1ccc(NC(=O)C(Cc2ccccc2)n2cccc2)c(C)c1 (stereo not drawn),/,/,-12,/,10%[46.1 µM],-11%
COc1ccc(CCNC(=O)c2ccc(CS(=O)(=O)Cc3cccc(C)c3)o2)cc1OC,/,22µM*,+!,?,?,40µM*
OC(CCN1CCCCC1)(c1ccccc1)c1ccccc1,1%,-2%[8.37 µM],-81*,-20%,?,-17%
SMILES,FBPA Giardia inh,HCV inh,HCMV inh,Lassa entry inh,MARV entry inh,FMDV inh
Cc1nnc(N2CCCC(C(=O)NCc3ccccc3F)C2)c2nn(-c3ccccc3)c(C)c12 (stereo not drawn),23%,-16%,-20,/,/,0%
c1ccc2sc(C3(N4CCCCC4)CCCCC3)cc2c1,1%,/,/,?,7.1µM*,-21%
Oc1ccccc1/C=N/NC(=S)NCCc1ccccc1,23%,11µM*,-70*,1%[46.1 µM],?,12%
CCOc1ccc(Nc2nc(N)nc(CCl)n2)cc1,0%,0.56µM*,-96*,?,?,13%
CCNc1nc(NC(C)C)nc(OCCNS(=O)(=O)c2cc(C)ccc2C)n1,6%,?,47,-13%,-25%,-16%
O=C(c1ccc2c3c(cccc13)CC2)C1CCCN(Cc2ccncc2)C1 (stereo not drawn),0%,?,-69*,/,/,?
COc1ccc(CCNC(=S)NCCc2ccc(OC)c(OC)c2)cc1OC,5%,?,-22,?,?,?
COc1cc2c(cc1OC)[C@@H]1C(=O)c3ccc4c(c3O[C@@H]1CO2)C=CC(C)(C)O4,-5%,/,/,/,/,?
Cc1ccc(N2C(=O)c3n[nH]c(C)c3C2c2ccc(Cl)cc2)cc1 (stereo not drawn),/,/,29,-13%[46.1 µM],?,35%
CCC(CO)Oc1cc(NCc2ccc(O)cc2)c2ncn(C(C)C)c2c1 (stereo not drawn),/,-9%,3,/,/,-3%
COc1cccc(NC(=O)CSC2=Nc3ccccc3C3=NC(CCC(=O)NCCc4ccccc4)C(=O)N23)c1 (stereo not drawn),/,/,-68*,-10%[46.1 µM],/,?
Cc1onc(-c2ccccc2)c1C(=O)Nc1sc2c(c1C#N)CCC2,-12%,?,?,?,4.6µM*,?
COc1ccccc1N(C)S(=O)(=O)c1ccc(C(=O)O)cc1,4%,6%,?,4%[46.1 µM],19%[46.1 µM],31%
COc1ccc(CN2CCc3c(c(=O)n4ncc(C(=O)N5CCN(c6ccccc6OC)CC5)c4n3C)C2)cc1,/,/,-84*,?,/,?
CC(=O)CSc1nc2ccc(Nc3nc(N4CCOCC4)nc(N4CCOCC4)n3)cc2s1,-8%,32µM*,-13,-13%,?,-10%
Cc1ccc2nc(-c3ccc(NC(=O)COC(=O)c4cncc(Br)c4)cc3)sc2c1,4%,6%,55,?,?,-48%
CCCCNC(=O)N1CCN(c2ccnc3cc(Cl)ccc23)CC1,-6%,-3%,/,0%,?,32µM*
CC1CN(S(=O)(=O)c2cc(C(=O)NCCC3=CCCCC3)ccc2Cl)CC(C)O1 (stereo not drawn),/,?,-82*,?,-26%[46.1 µM],-18%
COc1ccc(NC(=O)c2cccc(Oc3ccccc3)c2)cn1,5%,?,?,?,7.9µM*,11%
Cc1ccc(S(=O)(=O)N2CCCC(C(=O)N(Cc3cccs3)C3CC3)C2)cc1 (stereo not drawn),0%,16µM*,-39,?,5%,?
